The list is not random: actives were taken first. Their share in the collection is about 5.9%.
GLP1R cytotox: cytotoxicity in counter-screen for GLP-1R inverse agonists | Potency, µM (highest dose often 38.3 µM), inactives show at the highest dose activity change, negative = inhibition, most hits filed as inhibitors | AID 624418 | HEK293 cAMP-luciferase reporter cells, luminescence, 24 h | 0.13% of 410,000 active;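 further: loss of luciferase light is scored as toxicity; on the % scale 0 is the no-effect control and ±100 the full control effect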
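To flag toxic compounds, the library was rerun on cells for 24 hr at 37 deg C and 5% CO2. Viability-linked luminescence was captured 12 min after adding luciferase detection reagent.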
GLP-1R inv ag: inverse agonists of human GLP-1 receptor; P43220; HEK293 GLP-1R CRE-luciferase, luminescence, 24 h; GLP-1R form is constitutively active; Potency, µM (highest dose often 38.3 µM), for inactives: at the top dose activity change, negative = inhibition, hits mostly inhibitors; 1.6% of 410,000 active; further: on the % scale 0 is the no-effect control and ±100 the full control effect; nearly all actives have a fitted effect of over 55% in size
Target sequence (P43220 whole entry, looked up): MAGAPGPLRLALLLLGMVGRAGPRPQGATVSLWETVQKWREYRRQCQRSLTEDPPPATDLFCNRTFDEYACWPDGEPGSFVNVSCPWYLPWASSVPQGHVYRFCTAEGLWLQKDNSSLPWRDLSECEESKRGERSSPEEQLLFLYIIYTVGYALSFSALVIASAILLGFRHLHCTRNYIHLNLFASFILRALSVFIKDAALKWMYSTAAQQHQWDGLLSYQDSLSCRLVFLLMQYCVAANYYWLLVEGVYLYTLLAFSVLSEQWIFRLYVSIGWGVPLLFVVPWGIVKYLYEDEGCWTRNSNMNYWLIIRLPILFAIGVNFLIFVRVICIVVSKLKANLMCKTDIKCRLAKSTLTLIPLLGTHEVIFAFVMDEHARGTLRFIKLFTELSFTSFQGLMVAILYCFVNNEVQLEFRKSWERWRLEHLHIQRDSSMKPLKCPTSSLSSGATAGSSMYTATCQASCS
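Assay principle: reduced luminescence from a cAMP-responsive reporter in HEK293 cells co-expressing a constitutively active GLP-1R. Conditions: 24 hr compound incubation, 37 deg C, 5% CO2.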
Gal4-VP16 FLuc: Gal4-VP16 reporter inhibition counter-screen; Drosophila S2 Gal4-VP16 UAS-luciferase, luminescence, 20 h; Potency, µM (highest dose often 53.6 µM), inactives show at the top dose activity, negative = inhibition, actives largely listed as inhibitors; 3.5% of 310,000 active;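 further: Gal4-VP16 expression switched on by copper sulfate through the metallothionein promoter; on the % scale 0 is the no-effect control and ±100 the full control effect; nearly all actives have a fitted effect of over 50% in size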
RORg inh: inhibitors of mouse ROR gamma transcriptional activity. 5.4% of 310,000 active. AID 2551. Potency, µM (highest dose often 53.6 µM), for inactives: at the top dose activity change, negative = inhibition, actives largely listed as inhibitors. P51450. Drosophila S2 Gal4-RORgamma UAS-luciferase reporter, 20 h; further: on the % scale 0 is the no-effect control and ±100 the full control effect; nearly all actives have a fitted effect of over 60% in size
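A Gal4/UAS one-hybrid system in insect cells: metallothionein-promoter Gal4–ROR gamma fusion plus Photinus luciferase reporter. Copper sulfate 700 uM final, 20 hr ambient incubation, luminescent detection after 10 min with reagent.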
GLP1R ag: activates the human GLP-1 receptor; HEK293 GLP-1R CRE-luciferase, luminescence, 4-6 h; cells express a hypersensitive GLP-1R form; Potency, µM (highest dose often 45.6 µM), for inactives: at the top dose activation, hits mostly activators; 0.007% of 380,000 active; further: % of control where 0% means no effect
The depositor's hits bear a star; ? = inconclusive; . = not tested or not shown; [ ] = another dose, or the depositor's remark. The call rests on the fitted dose curve; in most records, active means well fitted curve in the direction sought with a large enough effect; inconclusive means small, poorly fitted or top-dose-only effect, or another doubt; inactive means no such curve, though single readings can be large; an effect the other way counts as inactive or inconclusive. Potency means the concentration at half of the fitted maximal effect.

SMILES | GLP1R cytotox | GLP-1R inv ag | Gal4-VP16 FLuc | RORg inh | GLP1R ag
Cc1cc(N2CCCCC2)n2ncc(-c3ccccc3)c2n1 | 25% | ? | 10µM* | ? | -27%
O=C1CC(c2ccccc2)CC(O)=C1C=Nc1ccccc1O (centres undefined) | -2% | -21% | -23% | 11µM* | 0%
O=C(O)CCn1c(SCc2ccccc2)nc2ccccc21 | 9% | 3% | . | 2%[0.365 µM] | -1%
O=C(Cc1ccc(Cl)cc1)NNC(=S)NC(=O)c1cccs1 | -1% | 1% | -8% | -42% | 0%
CC(C)COc1cccc(-c2cc(C(=O)Nc3ccon3)c3ccccc3n2)c1 | -1% | ? | 28µM* | ? | 8%
CCOc1cc(CNCC(C)C)c(Cl)cc1OCC(=O)Nc1ccccc1 | -7% | 11µM* | 6% | 10% | 15%
CCOc1ccc(CC2S/C(=N/c3ccccn3)NC2=O)cc1 (centres undefined) | -5% | -1% | 5µM* | 3.2µM* | -1%
CC(C)CCN(Cc1ccco1)C(=O)Cn1ncc2c([nH]c3ccccc32)c1=O | -10% | ? | . | . | .
CCc1nnc(N/N=C/c2cc(C)c(C)cc2C)n1N | -11% | 4% | ? | 16µM* | -5%
Cc1ccc(C(=O)C2CCN(C(=O)c3ccc(C)cc3)CC2)cc1 | 0% | 8.9µM* | -19% | 19% | -7%
CCCCCC/C(C)=C1/SC(=S)NC1=O | -14% | ? | -19% | 16µM* | -26%
Cc1cc(C)cc(NC(=S)N2CCN(Cc3ccccc3)CC2)c1 | 0% | -41% | ? | 7.1µM* | 9%
CN(Cc1nc2ccccc2c(=O)[nH]1)C(=O)c1ccccc1OCc1ccc(Cl)cc1 | -5% | ? | . | . | 16%
O=C(O)c1ccc(COc2ccccc2/C=C2\NC(=O)N(Cc3ccccc3F)C2=O)cc1 | -22% | 27% | -9% | 3% | 12%
COc1ccc(CCNc2ncnc3c2cnn3-c2cc(Cl)ccc2C)cc1 | -28% | ? | . | . | .
CCc1ccc(NC(=S)N(Cc2ccc(Cl)cc2)Cc2ccc(C(=O)O)cc2)cc1 | 7% | ? | -10% | 31% | 0%
CCOc1cc(-c2n[nH]c(=S)n2Cc2ccccc2)ccc1OC(F)F | 5% | 18% | . | . | 20%
CCN1C(=O)[C@H]2[C@H]3[C@H](O)[C@H](O)C/C(=N/O[C@@H]4O[C@H](COC(C)=O)[C@@H](OC(C)=O)[C@H](OC(C)=O)[C@H]4OC(C)=O)[C@@H]3CC[C@@H]2C1=O | . | . | -5%[10 µM] | -21%[10 µM] | .
CCCCNCCCOc1cccc(Cl)c1Cl | ? | 7.9µM* | -1% | -15% | -1%
COc1cc(-c2nc3ccccn3c2NCC2CCCO2)ccc1O (centres undefined) | 28% | 0% | 22% | 14µM* | -5%
CCOC(=O)c1c(/N=C/N(C)C)sc(/C=N/Nc2ccccc2)c1-c1ccc(Cl)cc1 | 3% | 10µM* | -20% | 31% | 0%
CCc1nnc(NC(=O)CSc2nnc(-c3ccccc3O)n2-c2ccc(C)cc2C)s1 | ? | ? | ? | 1.6µM* | 1%
COc1ccc(-n2c(=O)c(-c3cccs3)nc3cnc(N(C)C)nc32)cc1 | . | . | 5% | -9% | .
COC(=O)C(C(=O)OC)[C@@H](NC(=O)OCc1ccccc1)c1ccccc1 | . | . | -7% | -7% | .
O=C(c1ccncc1)N1N=C(C2CC2)CC1(O)C(F)(F)F (centres undefined) | -21% | ? | -17% | 11µM* | 1%
O=C(C1CCN(Cc2ccc(Cl)cc2)CC1)N1CCN(C(c2ccccc2)c2ccccc2)CC1 | ? | 4µM* | ? | ? | -4%
O=C(CSc1nc(=O)n(Cc2ccncc2)c2c1CCC2)Nc1ccc(F)cc1F | -7% | 2% | . | . | .
C=CCNC(=S)N/N=C/c1ccc(C)cc1C | ? | ? | ? | 0.45µM* | 0%
CCN(CC)S(=O)(=O)c1cccc2cccnc12 | 9% | -11% | 3% | 1% | 9%

From PubChem
